Assay outcomes deposited in PubChem by The Scripps Research Institute Molecular Screening Center.
The list is not random: actives were taken first. Their share in the collection is about 2.2%.
MOR-DOR inv ag: inverse agonists of MOR-DOR heterodimerization, primary screen, cell-based, luminescence | Mu-type opioid receptor (Homo sapiens) + Delta-type opioid receptor (Homo sapiens), … | cell-based MOR-DOR heterodimer luminescence, inverse agonism | inhibition, % at 9.3 µM | 340,000 tested, 0.21% active; in the data active = inhibition above about 22%, passing the limit was not always enough;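 note: 0% = cells with DMSO and 100% = wells without cells with DMSO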
HTR5A ag: HTR5A agonists in luminescence cell assay, primary screen, counter-screen for OPRM1-OPRD1 heterodimer agonist project, full-deck HTS; 340,000 tested, 0.61% active; 5-hydroxytryptamine receptor 5A (Homo sapiens), P47898; cell-based; activation, % at 9.3 µM; in the data active = activation mostly above about 9.5%, no sharp cut-off; inactive = mostly below about 7.6%;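 note: 0% = cells with vehicle only and 100% = reference agonist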
HTR5A inv ag: HTR5A inverse agonists in luminescence cell assay, primary screen, counter-screen for OPRM1-OPRD1 heterodimer inverse agonist project, full-deck HTS; AID 504634, 2011; 5-hydroxytryptamine receptor 5A (Homo sapiens), P47898; 340,000 tested, 0.083% active; inhibition, % at 9.3 µM; HTR5A cell line, inverse agonism; in the data active = inhibition mostly above about 23%, no sharp cut-off; inactive = mostly below about 18%;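 note: 0% = cells with DMSO and 100% = no-cell wells with DMSO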
HGIII-sPLA2 inh: human group III sPLA2 inhibitors, primary screen, biochemical, QFRET, BODIPY PC-A2 liposome substrate; Group 3 secretory phospholipase A2 (Homo sapiens), Q9NZ20; QFRET BODIPY PC-A2 liposome hydrolysis, fluorescence; inhibition, % at 12.2 µM; 370,000 tested, 0.56% active; AID 743126, 2013;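 active = inhibition above mean plus 3 SD of compounds lying within the high and low control bounds, cut at about 19% in these data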;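 note: 0% = median of test compound wells and 100% = no enzyme DMSO wells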
m5-HT2A agonist: mouse Htr2a agonists via beta-arrestin recruitment, primary screen, cell-based, luminescence; 5-hydroxytryptamine receptor 2A (Mus musculus), P35363; CHO-K1 mHTR2A beta-arrestin complementation; percent of 30 µM serotonin response; activation, % at 7.6 µM; 360,000 tested, 0.66% active;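 active = activation above a run cutoff, the mean activation of all tested compounds plus 3 SD, cut at about 14% in these data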;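 note: 0% = plate median of compound wells and 100% = 30 µM serotonin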
Target sequence (P35363 whole entry, looked up): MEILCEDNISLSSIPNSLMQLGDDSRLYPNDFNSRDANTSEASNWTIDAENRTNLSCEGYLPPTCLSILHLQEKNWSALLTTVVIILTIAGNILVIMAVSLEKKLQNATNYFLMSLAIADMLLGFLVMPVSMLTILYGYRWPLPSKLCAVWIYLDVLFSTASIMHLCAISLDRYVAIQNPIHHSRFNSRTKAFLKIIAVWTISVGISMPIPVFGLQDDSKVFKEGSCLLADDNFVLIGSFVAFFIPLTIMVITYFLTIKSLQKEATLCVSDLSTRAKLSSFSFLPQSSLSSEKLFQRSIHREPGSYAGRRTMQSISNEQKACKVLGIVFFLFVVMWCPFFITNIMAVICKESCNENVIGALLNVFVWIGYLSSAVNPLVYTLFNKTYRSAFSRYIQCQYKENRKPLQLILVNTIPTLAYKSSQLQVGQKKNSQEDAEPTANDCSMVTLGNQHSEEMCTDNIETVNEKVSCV
MOR-DOR ag-1: agonists of OPRM1-OPRD1 heterodimerization, primary screen, cell-based, luminescence; Mu-type opioid receptor (Homo sapiens) + Delta-type opioid receptor (Homo sapiens), …; cells; activation, % at 9.3 µM; 340,000 tested, 0.3% active;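 note: 0% = vehicle-treated cells and 100% = reference agonist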
MOR-DOR ag-2: OPRM1-OPRD1 heterodimerization promoters, counter-screen for HTR5A agonist project, cell-based, luminescence | shares compounds with HTR5A ag | U2OS counter-screen cells, complementation luminescence, 3 h | activation, % at 9.3 µM | 800 tested, 13% active | AID 504913, 2011
HTR5A ag conf: HTR5A agonists, retest of hits, confirmation, cell-based, luminescence. shares compounds with HTR5A ag. HTR5A agonist cell assay. activation, % at 9.3 µM. 800 tested, 17% active. AID 504915, 2011; in the data active = activation above about 17%;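 note: 0% = cells with vehicle only and 100% = full reference agonist response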
OPRM1 ag: OPRM1 agonists via beta-arrestin recruitment, confirmation, counter-screen for mouse HTR2A agonist project, cell-based, luminescence, single concentration. shares compounds with m5-HT2A agonist. U2OS OPRM1 beta-arrestin PathHunter; DMSO 0%, DAMGO 9.3 µM 100%. activation, % at 9.3 µM. 2,300 tested, 5.3% active;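 active = mean activation above the mean of DMSO-only wells plus 3 SD, cut at about 0.5% in these data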
HTR2A ag conf: mouse HTR2A agonists, beta-arrestin recruitment, confirmation, cell-based, luminescence, CHO-K1 PathHunter, triplicate; shares compounds with m5-HT2A agonist; DMSO 0%, 30 µM serotonin 100%; activation, % at 7.6 µM; 2,300 tested, 19% active;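 active = mean activation across triplicates above the hit threshold derived in the original primary screen, cut at about 15% in these data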
The depositor's hits bear a star; . = no result given; ! = a repeat was not active. Cut-off read from the data, not from the text of the source, unless noted: active = activation above about 18%; inactive = the rest.

SMILES	MOR-DOR inv ag	HTR5A ag	HTR5A inv ag	HGIII-sPLA2 inh	m5-HT2A agonist	MOR-DOR ag-1	OPRM1 ag	HTR2A ag conf	others
CC(N)Cc1c[nH]c2ccc(O)cc12 (configuration not stated)	12.1	34.9*	-185.6	-2.4	49.4*	-2.2	-0.6	32.4*	MOR-DOR ag-2=1.6;HTR5A ag conf=60.0*
Cc1ccccc1C(=O)NCCN1CCC2(CC1)C(=O)NCN2c1ccccc1	.	.	.	14.8	.	.	.	.
CC(C)OC(=O)c1c(N)n(Cc2ccco2)c2nc3ccccc3nc12	21.2	-4.8	10.5	-11.4	-0.4	-4.3	.	.
N#Cc1c(Br)n(C2OC(CO)C(O)C2O)c2ncnc(N)c12 (configuration not stated)	10.1	80.8*	-310.1	-1.4	50.9*	-2.3	-0.4	100.1*	MOR-DOR ag-2=32.3*;HTR5A ag conf=24.1*
CCCCCSc1cc(OC)c(CCN)cc1OC	-26.7	5.0	-11.9	15.7	30.0*	6.4	0.1	13.4
Cc1[nH]c2c(C(F)(F)F)cccc2c1CCN	5.7	-2.3	5.9	15.9	48.0*	-1.1	-0.5	32.4*
COC(=O)C1CC(OC(C)=O)C(=O)[C@H]2C1(C)CC[C@H]1C(=O)OC(c3ccoc3)CC12C (some centres not stated)	.	.	.	0.3	.	.	.	.
O=C(NC1CCCCC1)N1Cc2cc(Br)ccc2-n2nncc2C1	.	.	.	-3.2	.	.	.	.
O=C(Oc1c(Cl)cc(Cl)c2ccccc12)N1CCCCC1	-3.3	5.9	-6.7	-2.1	14.6*	0.8	0.2	5.5
CC12CC3CC(C)(C1)CC(N)(C3)C2	7.8	6.4	-5.5	17.8	18.0*!	-1.4	-0.5	3.7
CCOC(=O)c1ccc(NC(=O)N2CC3CC(C2)c2cccc(=O)n2C3)cc1 (configuration not stated)	18.2	0.4	-0.9	3.6	-11.4	-3.6	.	.
Cc1ccc(NC2=NCCCS2)c(C)c1C	10.2	2.5	-34.9	12.2	18.5*	-1.5	-0.4	14.8*
COC1CC2C=C(C)C=CC=CC(=O)NC(c3ccccc3)CC=CCCC(O)CC(=O)C2=C1O (configuration not stated)	.	.	.	-16.8	21.0*	.	6.0*	19.1*
CCOC(=O)c1ccc(NC(=O)N2C[C@@H]3C[C@@H](C2)c2cccc(=O)n2C3)cc1	2.0	1.8	6.3	12.7	25.4*	-0.4	-0.5	-2.3
C[C@]12CC[C@H](OS(=O)(=O)O)CC1=CC[C@@H]1[C@@H]2CC[C@]2(C)C(=O)CC[C@@H]12	13.3	1.3	-4.6	3.9	14.8*!	-2.5	0.4	5.7
CC(C)=CCN1CC[C@@]2(C)c3cc(O)ccc3CC1C2C (some centres not stated)	14.7	-6.7	15.5	-7.4	-2.2	-3.6	.	.
CN1C[C@H](CO)C[C@@H]2c3cccc4[nH]cc(c34)C[C@H]21	1.0	16.3*	-61.2	-0.2	23.1*	-0.2	-0.2	112.8*	MOR-DOR ag-2=1.1;HTR5A ag conf=23.3*
Cc1ccc(S(=O)(=O)N2Cc3cc(-c4cccc(F)c4)ccc3-n3nncc3C2)cc1	.	.	.	3.8	0.4	.	.	.
COC(=O)C1=C(c2ccc(OC(F)(F)F)cc2)C[C@@H]2CC[C@H]1N2C(=O)NCc1ccco1	.	.	.	1.1	.	.	.	.
Brc1cccc(CNCCc2ccc3c(c2)OCO3)c1	-4.2	1.5	-5.5	4.1	21.2*	0.8	1.4*	21.0*
Cn1c(O)c(C(=O)c2ccccc2)c(=O)n(C)c1=O	10.7	-0.9	2.6	3.8	17.6*	-2.0	-0.4	-0.7
O=S(=O)(c1cc(Cl)cc(Cl)c1)N1Cc2cc(-c3cccc(F)c3)ccc2-n2nncc2C1	.	.	.	-5.0	14.5*	.	-0.3	-1.5
CC(C)C[C@H]1COc2cc(N3CCN(C)CC3)ccc2S(=O)(=O)N1	.	.	.	11.4	1.9	.	.	.
CC(C)S(=O)(=O)N1Cc2ccc(Br)cc2-n2nncc2C1	.	.	.	17.6	.	.	.	.
Clc1cccc(CNCCc2c[nH]c3ccccc23)c1	-12.2	4.0	-14.3	-2.3	41.7*	2.7	-0.1	19.2*
SMILES	MOR-DOR inv ag	HTR5A ag	HTR5A inv ag	HGIII-sPLA2 inh	m5-HT2A agonist	MOR-DOR ag-1	OPRM1 ag	HTR2A ag conf	others
CC(C)C(C(=O)NC(C)(C)C)N1C(=O)CN=C(c2ccccc2)c2ccccc21 (configuration not stated)	.	.	.	1.7	.	.	.	.
CCCCCCCSc1cc(OC)c(CCN(C)C)cc1OC	-27.8	0.4	-1.0	-15.2	34.5*	5.5	0.4	17.1*
CN1c2ccc(Br)cc2[C@@H]2NCC[C@@H]2[C@@H]1CO	.	.	.	3.4	.	.	.	.
O=C(NC(CCC(O)CO)P(=O)(Oc1ccccc1)Oc1ccccc1)OCc1ccccc1 (configuration not stated)	.	.	.	-2.9	.	.	.	.
CN1C[C@H](O)[C@H]2C[C@@H]1c1ccccc1O2	.	.	.	7.4	.	.	.	.
COc1ccc2c(c1)C13CCN4CC5=CCOC6CC(=O)N2C1C6C5CC43 (configuration not stated)	.	.	.	13.3	2.7	.	.	.
CCOC(=O)[C@]12Cc3cc(Cl)ccc3[C@H]1N(C1CCCCC1)C(=O)c1cc(OC)ccc12	.	.	.	-2.2	1.8	.	.	.
CC(NC(=O)OCc1ccccc1)[P+](=O)O (configuration not stated)	.	.	.	0.7	.	.	.	.
CCCCCCC(C)(C)c1ccc([C@@H]2C[C@H](O)CC[C@H]2CCCO)c(O)c1	-59.9	10.8	-2.6	-38.6	29.2*	10.8	0.8*	22.6*
COc1ccc(OC(=O)N(C)C[C@H]2OCc3cnnn3CCCC(=O)N([C@@H](C)CO)C[C@@H]2C)cc1	.	.	.	6.5	.	.	.	.
COc1ccc2[nH]cc(CCN)c2c1	3.3	59.9*	9.9	-17.4	51.9*	-0.7	-0.5	27.7*	MOR-DOR ag-2=8.6;HTR5A ag conf=-3.9
CSc1nnc([C@@H](N)Cc2c[nH]c3ccccc23)o1	3.9	-1.0	2.5	-1.7	9.9	-0.8	.	.
